This excerpt belongs to a sample that is enriched for hits.
TTR transcr act: activators of transthyretin transcription; SH-SY5Y TTR promoter Gaussia luciferase, luminescence; 100% = recombinant luciferase protein wells; activation, % at 16.7 µM; actives 1.3% (n = 92,000); AID 1117267;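 active = activation above the mean of all tested compounds plus 3 SD, cut at about 9.5% in these data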;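 also: cells exposed to compounds for one day before reading; 0% = median of all test compound wells on the plate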
HuH7 TTR inh: decreases TTR transcription in HuH7 cells in activator counter-screen | actives 4% (n = 1,100) | HuH7 TTR promoter-Gaussia luciferase reporter, luminescence | inhibition, % at 16.7 µM | shares compounds with TTR transcr act;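 active = average inhibition above the solvent-only control wells' mean plus 3 SD, cut at about 15% in these data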;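 also: 0% = cells with DMSO only and 100% = cells with inhibitor control FD; inhibitors lower well luminescence so higher value means more inhibition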
TTR up confirm: human TTR transcription activation, confirmation. shares compounds with TTR transcr act. SHSY5Y TTR promoter Gaussia luciferase, luminescence; 100% = purified Lucia enzyme wells, no cells. activation, % at 16.7 µM. 1,100 tested, under 10 active;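 active = mean activation above a set limit taken from the earlier primary screen, cut at about 11% in these data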;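 also: 0% = DMSO-treated cells and 100% = recombinant Lucia luciferase without cells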
Numbers without * were called inactive.

SMILES | TTR transcr act | others
Cc1ccc(Cn2cc(COC(=O)N3CCCC3)nn2)cc1 | 0
O=C(OCc1cn(Cc2ccc(F)cc2F)nn1)N1CCOCC1 | -1
Cc1ccc(S(=O)(=O)N2OC(c3ccccc3)C[C@H]2CC=C(c2ccccc2)c2ccccc2)cc1 (stereo not given in full) | -1
CN(Cc1ccccc1)C(=O)OCc1cn(Cc2ccc(F)cc2)nn1 | -1
Cc1ccc(C)c(NC(=O)CCN2C(=O)[C@@H]3Cc4ccccc4CN3C2=O)c1 | 0
COc1ccc2c(c1)OC[C@H]1[C@@H]2N2C(=O)CNC(=O)[C@@]2(C)[C@H]1c1ccccc1 | -2
COc1ccc(C(=O)Nc2cc(C(=O)O)cc(C(=O)O)c2)cc1Cl | 0
Cn1c(CNC(=O)c2cccs2)n[nH]c1=S | 0
c1ccc(CCc2nc3ccccc3[nH]2)cc1 | 1
COC(=O)c1cc(NC(=O)c2cc(-c3ccc(C(F)(F)F)cc3)oc2C(F)(F)F)ccc1N1CCOCC1 | -1
Cc1ccc(OCC(=O)NC(=S)Nc2ccc(Br)cn2)cc1 | 20* | HuH7 TTR inh=-10;TTR up confirm=-1
CCN(C(=O)COC(=O)CCC(=O)c1cccs1)c1ccccc1 | 1
COc1ccnc(-n2cccc2C#N)c1C#N | -1
CC(C)(C)[C@H]1C=C(C(=O)O)O[C@@H](OCCCCO)C1 | 2
COC(=O)c1ccc2nc(-c3ccc(F)cc3)c(Cc3ccccc3)n2c1 | -2
COC(=O)C[C@@H]1CC[C@H](NS(=O)(=O)c2cccc(F)c2)[C@@H](CO)O1 | 0
O=C(COC(=O)c1ccccc1O)NNC(=O)c1ccc(Br)cc1 | 9.9* | HuH7 TTR inh=-5;TTR up confirm=2
C[C@@H]1Cc2cc(O)cc(O)c2C(=O)O1 | 0
Cc1ccccc1-n1c(SCC(=O)Nc2ccccc2)nc2nc3c(cc2c1=O)CCCC3 | 13* | HuH7 TTR inh=-15;TTR up confirm=-1
Cc1ccc(CSCCNC(=O)CN2C(=O)c3ccccc3S2(=O)=O)cc1 | 9.9* | HuH7 TTR inh=-8;TTR up confirm=-1
COc1ccc(N(CCCN2C(=O)c3cccc4cccc(c34)C2=O)C(=O)c2cccc(OC)c2)cc1 | -1
Cc1ccccc1NC(=O)CCCSc1nc2ccccc2s1 | 12* | HuH7 TTR inh=-16;TTR up confirm=0
CN(C)c1ccc(C(C(=O)NC2CCCC2)N(C(=O)c2ccco2)C2CC2)cc1 (stereo not given) | -1
CC[C@]1(c2ccc(C)cc2)C(=O)N(C(=O)OC(C)C)N1C(=O)OC(C)C | 1
CCCCOc1ncnc2c1[nH]c1ccc(OC)cc12 | 3
SMILES | TTR transcr act | others
S=C(Nc1cc(Cl)cc(Cl)c1)NC(c1ccccc1)c1ccccc1 | -2
COC(=O)c1cccc(COC(=O)c2cccnc2SC)c1 | 12* | HuH7 TTR inh=-3;TTR up confirm=0
OCC1OC(n2nnc3ccccc32)C(O)C(O)C1O (stereo not given) | 0
CCCCn1nc2cc(C(=O)NC3CCc4ccccc43)ccc2c1OCC (stereo not given) | 1
O=C1CCc2cc(S(=O)(=O)Nc3ccc4c(c3)OCCO4)ccc2N1 | -1
COc1cccc(N2C(=O)C3NN=C(C(=O)CN4C(=O)c5ccccc5C4=O)C3C2=O)c1 (stereo not given) | 18* | HuH7 TTR inh=-5;TTR up confirm=0
CCC(C)Sc1ccc([C@H]2N[C@@](CC(C)C)(C(=O)OC)[C@H]3C(=O)N(CC)C(=O)[C@@H]23)cc1 (stereo not given in full) | 3
Cc1ccccc1S(=O)c1ccccc1C(=O)O (stereo not given) | -1
O=S1(=O)c2c(cccc2N2CC[C@@H](O)C2)OCCCN1C1CC1 | 0
O=C(c1ccc(Cl)c(S(=O)(=O)N2CCOCC2)c1)N1CCCC1 | -1
O=C1CCN(c2ncccc2[N+](=O)[O-])CC1 | 12* | HuH7 TTR inh=-2;TTR up confirm=-1
CCOc1ccc(NC(=O)Nc2ccc(Br)cn2)cc1 | 2
COc1ccccc1C1=NOC(Cn2c(NCC3CCCO3)nc3c2c(=O)n(C)c(=O)n3C)C1 (stereo not given) | 0
C[C@@H]1CCCN1c1ccc2c(c1)O[C@H]1CCN(C1)S2(=O)=O | -3
CCN1C(=O)[C@H]2[C@@H](c3ccccc3)N[C@]3(CCCN(Cc4ccccc4)C3=O)[C@H]2C1=O | 0
Cc1ccccc1CN1CCCCC(NC(=O)c2ccc(F)cc2)C1=O (stereo not given) | -2
COc1cc(C(=O)NCC(=O)OCc2ccc(F)cc2)cc(OC)c1OC | -3
COc1ccc(S(=O)(=O)Nc2ccc(NC(C)=O)cc2)cc1 | 3
CC(C)CC(CO)N1CCN(C(=O)c2cccc(C(F)(F)F)c2)CCC1=O (stereo not given) | 1
COC(=O)C1=C(C)N=C2SCCC(=O)N2C1c1ccc(C(=O)OC)cc1 (stereo not given) | 16* | HuH7 TTR inh=-7;TTR up confirm=2
C=C(C)[C@@H](O)COc1c2ccoc2cc2oc(=O)ccc12 | 10* | HuH7 TTR inh=-6;TTR up confirm=0
COC(=O)c1cccc(Cn2ccc3ccc(-c4ccc5ccn(C(=O)C6CC6)c5c4)cc32)c1 | 2
COc1ccc(NC(=S)Nc2ccc(S(=O)(=O)N3CCCCC3)cc2)cc1 | 12* | HuH7 TTR inh=12;TTR up confirm=0
O=S1(=O)c2c(cccc2N2CC[C@H](O)C2)O[C@H]2CCN1C2 | 1
Cc1cccc(C)c1NC(=O)CN(C)C(=O)c1cccc(S(=O)(=O)N2CCN(c3ccccc3)CC2)c1 | 0
SMILES | TTR transcr act | others
CC(=O)N1CC2(CC(c3ccc(Cl)cc3Cl)=NO2)CN1c1cccc(Cl)c1 (stereo not given) | 9
COc1ccc(C2Nc3ccccc3C(=O)N2Cc2ccncc2)cc1COc1ccc(NC(C)=O)cc1 (stereo not given) | -2
c1ccc(CNC23CC4CC(CC(C4)C2)C3)nc1 | -1
COc1ccc(Cl)cc1NC(=O)c1[nH]nc(OC)c1[N+](=O)[O-] | -2
CCOC(=O)N1CCC(NC(=O)c2cc(C(=O)Nc3cccc(C(F)(F)F)c3)ccc2CO)CC1 | -2
COc1ccc(C(OC(=O)c2ccco2)C(=O)NC(C)(C)C)cc1 (stereo not given) | 26* | HuH7 TTR inh=-2;TTR up confirm=-1
Cc1cccc(OCC(=O)NNS(=O)(=O)c2ccccc2F)c1 | 16* | HuH7 TTR inh=-4;TTR up confirm=2
COc1ccc(Cc2nnc(NC(=O)c3cccs3)s2)cc1OC | 15* | HuH7 TTR inh=-30;TTR up confirm=0
CN1C(=O)[C@H]2[C@@H](c3ccccc3)N[C@]3(CCCN(Cc4ccco4)C3=O)[C@H]2C1=O | 10* | HuH7 TTR inh=-7;TTR up confirm=1
COC(=O)[C@]12CCCCC=C1N(Cc1ccc(OC)cc1)C(=O)[C@@H]2CC(=O)NCc1ccccc1 | -1
NC(=O)c1c(N)[nH]c(C(=O)c2ccccc2)c1-c1cccc2ccccc12 | 3
C[C@H]1[C@@H](OC(=O)NCc2ccc(Cl)cc2)CC[C@@]23CCCN2C(=O)CCC[C@@H]13 | -1
CCOC(=O)c1cnc2c(ccc3ccccc32)c1N | 0
COc1ccc(C2C(C(=O)N3CCN(c4ccccc4)CC3)c3ccccc3C(=O)N2C)cc1OC (stereo not given) | 2
O=C(N/N=C\C=C\c1ccco1)c1cc(-c2ccc3ccccc3c2)n[nH]1 | 3
CCOC(=O)[C@@]12CCC3=C1N(CCC3)C(=O)[C@H](CC(=O)NCCC(C)C)C2 | -1
Cc1cc(C)n(CC(=O)c2ccccc2)c(=O)c1C#N | 16* | HuH7 TTR inh=-7;TTR up confirm=0
Cc1ccc(C(=O)Nc2ccc(OCc3ccccc3)cc2)s1 | 0
Cc1ccc(Cl)c(N/C=C/C(=O)c2ccccc2)c1 | 5
C/C(CC(=O)Nc1ccc(N(C)C)cc1)=N\NC(=O)c1ccc(C(C)(C)C)cc1 | -1
O=C(N[C@@H]1CC[C@@H](CCNC(=O)C2CCOCC2)O[C@@H]1CO)c1ccncc1 | -1
Cc1nc2ccccc2n1Cc1n[nH]c(=S)n1-c1ccc(Cl)cc1 | 1
O=S1(=O)c2ccc(N3CC[C@H](O)C3)cc2OCCCN1C1CC1 | 3
COc1ccccc1CNC(=O)c1cc(-c2ccccc2C)nn1CC1CC(c2cccnc2)=NO1 (stereo not given) | -3
